Screens: PubChem, National Center for Advancing Translational Sciences (NCATS)
Compounds with a hit are over-represented: about 1.3% of the library has one in this group of screens.
TRPV1 PAM: enhances activation of the human vanilloid receptor TRPV1 | Q8NER1 | TRPV1-expressing cells, Fluo-8 calcium influx, capsaicin EC20 potentiation | potentiation, % at 8.33 µM | hit rate 0.02% among 320,000 | AID 540277; in the data active = potentiation above about 80%; inconclusive = between about 30% and that limit; note: 0% is about no effect
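Fluo-8 calcium influx in TRPV1-expressing cells, kinetic read (ex 480/em 520 nm). Compound added and read 3 min for agonist activity, followed by capsaicin at EC20 final and 2 min further read for enhancement.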
TRPV1 agonist: agonists of human vanilloid receptor 1 (TRPV1); Q8NER1; TRPV1-expressing cells, Fluo-8 calcium influx, agonist mode; hit rate 0.19% among 320,000; activation, % at 8.33 µM; in the data active = activation above about 80%; inconclusive = between about 30% and that limit; note: 0% is about no effect
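Cells expressing TRPV1 were dye-loaded with Fluo-8 and read kinetically: 10 s baseline, 3 min after compound (agonist portion), then 2 min after EC20 capsaicin (allosteric enhancer portion). Calcium-bound dye fluorescence at 480/520 nm.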
KCNH2 3.1 inh: KCNH2 3.1 (human) potassium channel inhibition | activity change, % (tested at about 1.8 µM) | AID 720553 | U2OS KCNH2 3.1, thallium flux FluxOr; stronger effect = lower value | hit rate 0.95% among 340,000;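 active = maximum activity change below -70%; inconclusive = maximum activity change from -70% to -50%; inactive = maximum activity change above -50%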;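 note: thallium influx rate constant from kinetic fluorescence after stimulation buffer; % is set by controls: 0 for no effect and ±100 for the full control effect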
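FluxOr-based Tl+ influx in U2OS cells transduced with KCNH2 3.1 virus; rate constants normalized to DMSO controls.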
KCNH2 WT inh: blocks the wildtype human KCNH2 potassium channel; U2OS, BacMam KCNH2, thallium flux FluxOr; stronger effect = lower value; activity change, % at 1.84 µM; hit rate 0.37% among 340,000; AID 720551;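 active = maximum activity change below -70%; inconclusive = maximum activity change between -70% and -50%; inactive = maximum activity change above -50%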; note: % is set by controls: 0 for no effect and ±100 for the full control effect
Target sequence (Q12809 whole entry, looked up): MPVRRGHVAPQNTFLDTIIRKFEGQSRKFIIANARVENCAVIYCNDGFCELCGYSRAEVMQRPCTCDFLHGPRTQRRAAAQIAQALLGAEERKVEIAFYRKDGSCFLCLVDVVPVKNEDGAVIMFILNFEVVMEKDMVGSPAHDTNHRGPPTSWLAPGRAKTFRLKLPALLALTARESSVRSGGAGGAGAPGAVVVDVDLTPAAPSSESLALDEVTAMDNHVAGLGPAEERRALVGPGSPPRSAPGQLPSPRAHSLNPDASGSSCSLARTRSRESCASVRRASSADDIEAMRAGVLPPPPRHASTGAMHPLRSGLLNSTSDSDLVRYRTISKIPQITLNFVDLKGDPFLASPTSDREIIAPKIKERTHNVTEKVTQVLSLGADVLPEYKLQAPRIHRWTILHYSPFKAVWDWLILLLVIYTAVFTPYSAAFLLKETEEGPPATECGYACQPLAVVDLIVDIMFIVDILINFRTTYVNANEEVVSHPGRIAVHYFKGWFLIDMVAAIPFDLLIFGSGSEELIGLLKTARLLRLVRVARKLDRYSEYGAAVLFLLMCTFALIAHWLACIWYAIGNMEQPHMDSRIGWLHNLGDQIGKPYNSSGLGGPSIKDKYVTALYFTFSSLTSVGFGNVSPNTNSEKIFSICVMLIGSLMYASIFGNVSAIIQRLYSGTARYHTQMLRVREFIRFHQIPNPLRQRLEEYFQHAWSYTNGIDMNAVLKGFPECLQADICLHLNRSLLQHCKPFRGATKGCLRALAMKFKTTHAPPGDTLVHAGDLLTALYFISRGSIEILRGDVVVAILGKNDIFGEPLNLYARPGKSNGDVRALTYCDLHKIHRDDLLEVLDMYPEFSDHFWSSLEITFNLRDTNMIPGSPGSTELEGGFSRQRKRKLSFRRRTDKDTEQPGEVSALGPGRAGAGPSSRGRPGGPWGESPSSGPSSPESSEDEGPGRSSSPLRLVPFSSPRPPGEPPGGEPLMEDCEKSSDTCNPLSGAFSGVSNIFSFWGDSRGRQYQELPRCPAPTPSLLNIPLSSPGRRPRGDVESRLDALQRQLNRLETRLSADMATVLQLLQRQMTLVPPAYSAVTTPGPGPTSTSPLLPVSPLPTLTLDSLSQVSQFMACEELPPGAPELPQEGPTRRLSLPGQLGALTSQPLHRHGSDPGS
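U2OS cells were transduced with wild-type KCNH2 virus (2.03 x 10^8 / mL) for 4 h at room temperature, then cultured overnight at 37 C. Thallium flux was read with FluxOr dye. Rate constants were normalized to DMSO controls.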
MBNL1 CUG block: blocks human MBNL1 binding to CUG repeat RNA | TR-FRET MBNL1-His/biotin-(CUG)12 binding, 665/545 ratio | Potency, µM (top dose mostly 57.5 µM), for inactives: at the top dose activity change, negative = inhibition, usual class: inhibitors | hit rate 0.036% among 280,000 | AID 2675; active = well fitted inhibition curve with a large enough effect in the signal ratio, with a control signal flat, not every such curve was filed as active; inconclusive = small, poorly fitted or top-dose-only effect, or effect the other way, or a change in a side signal; inactive = no such curve, though single readings can be large or run the other way; the % refers to the signal ratio; note: potency is the fitted concentration of half-maximal effect; % is set by controls: 0 for no effect and ±100 for the full control effect
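Inhibition of protein-RNA binding appears as loss of TR-FRET between terbium anti-His antibody on MBNL1-His and streptavidin-XL665 on biotin-(CUG)12. Activity is normalized to buffer-only and uninhibited-complex controls.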
* hit, by the source's call; i = inactive; ? = inconclusive; . = no result shown.

SMILES	TRPV1 PAM	TRPV1 agonist	KCNH2 3.1 inh	KCNH2 WT inh	MBNL1 CUG block
O=C1CCCCCN1Cc1nnc(SCc2nc3ccccc3s2)n1-c1ccccn1	-5.1	2.7	-79.9*	6.4	-13.6%
O=C(N/N=C/c1ccccc1)c1n[nH]c2c1CCCC2	-19.3	83.3*	1.5	2.0	3.5%
O=C(COc1ccccc1Cl)Nc1ccc2c(c1)C(=O)NC2=O	-22.0	-2.7	2.2	3.7	?
NS(=O)(=O)c1cccc(NC(=O)/C=C/c2cccs2)c1	-6.9	93.9*	-0.1	-5.8	?
OC(COc1ccc(Cl)cc1)CN1CCN(c2ccccc2)CC1 (configuration not stated)	4.4	0.7	-5.1	-10.4	-2.6%
Oc1c(CN2CCOCC2)cc(CN2CCOCC2)c(O)c1CN1CCOCC1	.	.	-7.1	1.1	.
CC(C)C(NCC(=O)Nc1ccccc1C(=O)NC1CC1)c1ccccc1 (configuration not stated)	.	.	3.0	0.2	.
c1ccc(CN2CCC(Nc3nc(-c4cccs4)nc4ccccc34)CC2)cc1	4.5	-3.6	-72.6*	.	-2.0%
CCc1cccc(CC)c1NC(=O)C(NS(=O)(=O)c1cccs1)c1ccccc1 (configuration not stated)	-7.4	3.1	-2.9	-7.8	.
O=c1c2c3c(sc2ncn1/N=C/c1cccnc1)CCCC3	-8.4	19.2	-77.3*	8.7	18.0%
O=C(NCCCN1CCc2ccccc2C1)Nc1ccc(Br)cc1	-10.9	?	-80.3*	3.8	-5.1%
CN1C(=O)c2cccc3c(Cl)ccc(c23)C1=O	-0.6	1.5	5.9	-12.6	23.2%
CCCn1nnnc1NC(=O)COc1ccc(CC)cc1	-0.1	-2.1	26.2	-20.9	.
CCOc1ccc(NC(=O)CN2CCN(CC(=O)Nc3ccc(F)c(F)c3)CC2)cc1	4.4	4.4	-92.9*	-117.3*	4.8%
CC(C)C[C@@H](CC#N)N1CCN(Cc2ccccc2)CCC1=O	-5.9	-0.4	30.2	-19.0	-1.3%
Cc1c(NS(=O)(=O)c2cccs2)cccc1-c1nc2cccnc2s1	17.2	0.6	-87.5*	-3.3	4.0%
O=C(NCC(=O)N1CC=C(c2ccccc2)CC1)c1ccc(OC(F)F)cc1	.	.	-79.6*	34.6	.
CCCCCn1c(=O)[nH]c2cc(C(=O)NCCN3CCOCC3)ccc2c1=O	.	.	7.9	12.4	.
COc1cc(/C=N/NC(=O)C2CCN(CC(O)COCc3ccccc3)CC2)ccc1O (configuration not stated)	-4.3	1.2	-99.1*	-128.2*	4.7%
COc1cc(/C=N/NC(=O)c2ccc(Cl)c(S(N)(=O)=O)c2)ccc1OCC(N)=O	-12.8	2.5	21.6	-142.3*	?
CC1CCCN(C(=O)COC(=O)C2=COCCO2)C1 (configuration not stated)	.	.	26.8	0.3	.
COc1cccc(CN(C)C(=O)c2cccc(S(=O)(=O)N3CCN(c4ccc(F)cc4)CC3)c2)c1OC	0.1	12.9	-159.0*	0.3	.
CCOc1ccc(NC(=O)CN2CCN(CC(=O)Nc3ccc(C(=O)OC)cc3)CC2)cc1	?	2.4	-83.0*	?	5.3%
Nc1nonc1-n1nnc(C(=O)N/N=C/c2ccccc2F)c1-c1cccs1	-6.8	8.0	-18.2	12.3	13.6%
O=C(CCCOc1ccc(Cl)cc1Cl)Nc1ccncc1	-0.8	80.3*	10.1	8.1	-1.5%
SMILES	TRPV1 PAM	TRPV1 agonist	KCNH2 3.1 inh	KCNH2 WT inh	MBNL1 CUG block
CCc1cc(-c2onc(C)c2-c2cscn2)c(O)cc1OC	10.3	1.5	-89.5*	-3.3	-1.3%
O=C(CCCNC(=O)/C(=C/c1ccc(Br)cc1)NC(=O)c1ccccc1)OCc1ccccc1	1.7	5.2	-113.0*	-0.5	-6.8%
CSc1ccc(CN2CCC(CO)(Cc3ccc(Cl)cc3)CC2)cc1	-3.6	-0.1	-100.5*	-32.8	-15.3%
O=C(NCC1CCCO1)C(=O)N/N=C/c1cc(Cl)ccc1O (configuration not stated)	5.3	3.4	2.1	-0.5	10.2%
Cc1ccc(C(=O)OCN2C(=O)c3ccccc3C2=O)o1	4.9	2.5	24.1	5.9	.
OCC1(Cc2ccc(Cl)cc2)CCN(CC2CC=CCC2)CC1 (configuration not stated)	5.1	1.3	-72.1*	36.4	-0.8%
Nc1[nH]ncc1-c1ccc(F)cc1	?	-0.8	5.9	-7.6	4.5%
O=c1cc2c(=O)oc3cc(O)c(O)oc3c2c(O)c1O	-12.7	-0.4	-1.4	-6.9	14.5%
CSc1ccc(/C=N/NC(=O)c2cc(O)cc(O)c2)cc1	-21.8	-2.1	-4.9	-2.2	32.2%
O=C(O)c1cccc(N/N=C/c2cccc3ccccc23)c1	-7.1	-4.1	-72.7*	1.1	15.2%
CCOC(=O)[C@H]1[C@H]2COc3ccc(C)cc3[C@@H]2N2C(=O)c3ccccc3NC(=O)[C@@]12C	6.9	89.7*	2.0	3.2	.
CSc1ccc(CN(C)CC(=O)Nc2ccc(C)cc2Br)cc1	3.7	27.0	-153.5*	-147.6*	?
CCOC(=O)[C@H]1[C@H]2COc3ccccc3[C@@H]2N2C(=O)c3cc(F)ccc3NC(=O)[C@@]12C	10.4	?	5.0	-4.5	.
Nc1nc(CSC(=S)N2CCOCC2)nc(Nc2ccc(F)cc2)n1	-6.7	?	-114.8*	-1.7	-9.5%
CC[C@]12c3[nH]c4ccccc4c3CCN1C(=O)C(CC(=O)NCCCOC)C[C@@H]2C(=O)N1CCN(C(=O)C2CC2)CC1 (some centres not stated)	.	.	-6.3	21.4	.
OC(COc1ccc(Cl)cc1)CN1CCC(Cc2ccccc2)CC1 (configuration not stated)	4.9	3.0	-125.3*	-93.5*	-3.3%
CCN1CCN(c2ccc(S(=O)(=O)N3CCOCC3)cc2NC(=O)C(C)Oc2ccc(Cl)cc2)CC1 (configuration not stated)	-23.1	17.3	-35.2	15.5	.
O=C(C1=NOC(CNc2ncc(C(F)(F)F)cc2Cl)C1)N1CCOCC1 (configuration not stated)	-8.6	121.4*	7.2	i	-19.2%
O=C(Nc1ccccc1C(F)(F)F)N1CCN(c2ccccn2)CC1	-3.0	1.5	5.9	-4.3	-1.6%
O=c1cc(CSCc2ccc(Cl)cc2)[nH]c(=O)[nH]1	-15.0	-0.8	-0.6	-5.3	.
O=C(NCCc1csc(-c2cccnc2)n1)c1ccc(Br)o1	25.2	-3.2	5.6	-71.1*	0.3%
COc1ccc(C[C@H]2CN3C(=NC[C@@H]3Cc3ccccc3)N2C[C@H](C)NC(=O)CCC2CCCCC2)cc1	2.4	9.9	.	.	-5.3%
O=C(NCc1ccc(F)cc1)Nc1cccc(Cl)c1	-12.4	25.7	-0.2	-9.0	.
